This note sets out measurements from paper PMC7862700, “An all-to-all approach to the identification of sequence-specific readers for epigenetic DNA modifications on cytosine”.

Common to all, as to assay: DAPPL (digital affinity profiling via proximity ligation, sequencing); 10 mM Tris-HCl pH 7.5, 50 mM NaCl, 1 mM DTT, 4% glycerol, room temperature, 30 min; GST-TFs on glutathione beads, 16-mer random dsDNA library, 0.1% formaldehyde crosslink after washing; high values mean tight binding
Common to all, as to conditions: protein: recombinant; tags: N-terminal GST; dsDNA, one strand shown

The target of one experiment is T1, ERF (Homo sapiens, UniProt P50548 1-548).
T1 sequence: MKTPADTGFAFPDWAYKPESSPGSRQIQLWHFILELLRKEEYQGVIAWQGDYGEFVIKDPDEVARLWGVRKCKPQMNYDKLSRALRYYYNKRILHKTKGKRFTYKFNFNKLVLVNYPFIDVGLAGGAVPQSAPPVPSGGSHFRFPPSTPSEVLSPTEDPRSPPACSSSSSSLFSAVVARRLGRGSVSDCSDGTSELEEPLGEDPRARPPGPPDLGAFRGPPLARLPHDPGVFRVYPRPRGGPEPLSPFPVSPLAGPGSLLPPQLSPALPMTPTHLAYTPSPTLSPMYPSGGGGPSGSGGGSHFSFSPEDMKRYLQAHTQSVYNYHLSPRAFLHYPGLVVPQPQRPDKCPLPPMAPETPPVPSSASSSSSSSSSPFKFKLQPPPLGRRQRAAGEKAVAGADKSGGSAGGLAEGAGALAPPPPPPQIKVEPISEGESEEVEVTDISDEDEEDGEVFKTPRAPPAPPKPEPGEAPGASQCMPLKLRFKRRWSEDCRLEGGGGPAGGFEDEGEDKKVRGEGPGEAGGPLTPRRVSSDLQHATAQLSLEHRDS
In short, it runs like this:
(§1)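 Binding signal is given per hexamer as its read frequency for a factor divided by its frequency in the tag-only sample. GST-fused human transcription factors were expressed in yeast, captured on glutathione beads, barcoded with DNA and pooled with that sample, then incubated with 200 nmole of a 16-mer random double-stranded DNA library in Tris/NaCl/DTT/glycerol buffer for 30 min at room temperature. The pools were then washed, crosslinked, proximity-ligated, amplified by PCR and sequenced on an Illumina NextSeq500.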

The target of another experiment is T2, ETV3L (Homo sapiens, UniProt Q6ZN32 1-361).
T2 sequence: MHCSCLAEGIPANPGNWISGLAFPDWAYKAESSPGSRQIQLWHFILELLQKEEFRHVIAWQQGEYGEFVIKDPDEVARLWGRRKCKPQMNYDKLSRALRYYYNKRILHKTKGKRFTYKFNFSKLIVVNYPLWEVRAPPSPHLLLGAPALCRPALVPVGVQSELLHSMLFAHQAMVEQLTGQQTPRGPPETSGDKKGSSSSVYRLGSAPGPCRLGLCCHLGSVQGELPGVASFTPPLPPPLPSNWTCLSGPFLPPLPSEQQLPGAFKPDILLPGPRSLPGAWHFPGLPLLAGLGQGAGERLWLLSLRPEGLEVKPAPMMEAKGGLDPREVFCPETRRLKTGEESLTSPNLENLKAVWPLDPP
In short, it runs like this:
as §1

Another experiment addresses T3, ETS2 (Homo sapiens, UniProt P15036 1-469).
T3 sequence: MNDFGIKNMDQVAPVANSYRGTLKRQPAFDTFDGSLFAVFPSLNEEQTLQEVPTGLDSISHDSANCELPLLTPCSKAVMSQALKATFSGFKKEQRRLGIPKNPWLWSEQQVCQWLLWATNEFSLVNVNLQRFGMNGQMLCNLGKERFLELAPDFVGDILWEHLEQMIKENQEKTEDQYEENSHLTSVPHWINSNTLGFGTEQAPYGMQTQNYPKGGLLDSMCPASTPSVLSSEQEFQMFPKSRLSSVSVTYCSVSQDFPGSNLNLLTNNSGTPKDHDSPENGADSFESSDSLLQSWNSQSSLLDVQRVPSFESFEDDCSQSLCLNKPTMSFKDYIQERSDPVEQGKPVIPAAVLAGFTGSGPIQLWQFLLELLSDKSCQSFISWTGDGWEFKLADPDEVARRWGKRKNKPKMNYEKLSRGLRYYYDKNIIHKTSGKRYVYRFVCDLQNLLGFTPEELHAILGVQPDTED
The gist of the method:
as §1

For a further experiment, the target named is T4, SPDEF (Homo sapiens, UniProt O95238 1-335).
T4 sequence: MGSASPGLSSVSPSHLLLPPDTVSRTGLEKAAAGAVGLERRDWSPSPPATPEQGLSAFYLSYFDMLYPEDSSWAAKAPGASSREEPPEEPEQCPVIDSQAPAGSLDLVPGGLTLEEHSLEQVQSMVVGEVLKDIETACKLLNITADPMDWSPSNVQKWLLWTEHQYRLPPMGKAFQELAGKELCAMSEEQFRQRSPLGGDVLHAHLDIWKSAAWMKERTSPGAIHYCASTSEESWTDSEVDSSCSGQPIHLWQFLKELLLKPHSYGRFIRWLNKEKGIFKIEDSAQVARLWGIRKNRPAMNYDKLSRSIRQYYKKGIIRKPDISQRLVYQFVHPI
The gist of the method: as §1

The target in the next experiment is T5, ETV7 (Homo sapiens, UniProt Q9Y603 1-341).
T5 sequence: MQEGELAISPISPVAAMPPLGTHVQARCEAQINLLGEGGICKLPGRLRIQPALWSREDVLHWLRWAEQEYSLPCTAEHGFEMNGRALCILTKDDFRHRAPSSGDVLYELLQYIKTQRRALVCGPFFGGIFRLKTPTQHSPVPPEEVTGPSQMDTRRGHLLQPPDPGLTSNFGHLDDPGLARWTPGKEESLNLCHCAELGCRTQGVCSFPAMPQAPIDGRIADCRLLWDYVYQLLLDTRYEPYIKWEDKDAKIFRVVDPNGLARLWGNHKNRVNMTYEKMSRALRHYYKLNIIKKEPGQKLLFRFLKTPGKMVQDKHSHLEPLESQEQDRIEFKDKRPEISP
In short, it runs like this:
as §1

The target of another experiment is T6, ELF5 (Homo sapiens, UniProt Q9UKW6-2 1-255).
T6 sequence: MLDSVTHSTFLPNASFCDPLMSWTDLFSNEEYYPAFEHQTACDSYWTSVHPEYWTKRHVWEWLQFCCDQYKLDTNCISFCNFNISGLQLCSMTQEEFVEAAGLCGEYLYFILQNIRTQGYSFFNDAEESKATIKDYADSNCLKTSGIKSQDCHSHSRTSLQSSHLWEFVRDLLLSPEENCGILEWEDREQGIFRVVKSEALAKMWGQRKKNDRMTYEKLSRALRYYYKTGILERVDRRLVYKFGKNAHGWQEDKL
The gist of the method: as §1

The target in the next experiment is T7, ETV3 (Homo sapiens, UniProt P41162-2 1-143).
T7 sequence: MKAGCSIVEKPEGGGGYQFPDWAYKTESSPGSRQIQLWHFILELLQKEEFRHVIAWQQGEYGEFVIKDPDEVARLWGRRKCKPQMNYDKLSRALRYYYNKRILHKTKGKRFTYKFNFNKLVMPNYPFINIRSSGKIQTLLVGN
In short, it runs like this: as §1

The target of another experiment is ETV6 (Homo sapiens, UniProt P41212 1-452). In short, it runs like this:
as §1

Chain of ETV6 (P41212 whole entry): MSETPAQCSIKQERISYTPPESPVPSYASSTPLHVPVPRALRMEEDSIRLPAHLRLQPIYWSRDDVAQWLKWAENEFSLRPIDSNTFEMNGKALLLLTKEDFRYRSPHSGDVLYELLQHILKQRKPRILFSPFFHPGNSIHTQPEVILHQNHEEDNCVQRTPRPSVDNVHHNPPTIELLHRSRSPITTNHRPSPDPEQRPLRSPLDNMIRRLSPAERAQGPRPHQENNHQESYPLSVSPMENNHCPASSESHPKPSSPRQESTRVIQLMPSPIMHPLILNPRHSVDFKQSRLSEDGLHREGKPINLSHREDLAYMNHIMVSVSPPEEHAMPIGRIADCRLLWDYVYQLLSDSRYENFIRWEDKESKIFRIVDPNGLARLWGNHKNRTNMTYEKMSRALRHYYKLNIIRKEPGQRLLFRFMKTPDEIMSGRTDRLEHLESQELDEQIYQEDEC

Regarding TCTATA, the binding signal with ERF is 1.15 fold enrichment (6-mer frequency, TF over GST control); in the experiment with ETV3L, 1.09 fold enrichment (6-mer frequency, TF over GST control); in the experiment with ETS2, 1.2 fold enrichment (6-mer frequency, TF over GST control); in the experiment with SPDEF, 1.15 fold enrichment (6-mer frequency, TF over GST control); with ETV7, 1.1 fold enrichment (6-mer frequency, TF over GST control); with ELF5 it was 1.08 fold enrichment (6-mer frequency, TF over GST control). In addition, the binding signal was 1.06 fold enrichment (6-mer frequency, TF over GST control) in the experiment with ETV3 and 1.07 fold enrichment (6-mer frequency, TF over GST control) in the experiment with ETV6.

Turning to CTAAGC, the binding signal in the experiment with ERF was 1.14 fold enrichment (6-mer frequency, TF over GST control); with ETV3L it was 1.09 fold enrichment (6-mer frequency, TF over GST control); with ETS2 it was 1.15 fold enrichment (6-mer frequency, TF over GST control); with SPDEF it was 1.06 fold enrichment (6-mer frequency, TF over GST control); with ETV7 it was 1.04 fold enrichment (6-mer frequency, TF over GST control); with ELF5, 1.07 fold enrichment (6-mer frequency, TF over GST control). Further, the binding signal with ETV3 is 1.07 fold enrichment (6-mer frequency, TF over GST control); in the experiment with ETV6 it was 1.08 fold enrichment (6-mer frequency, TF over GST control).

On to TCCACC, for which the binding signal was 1.25 fold enrichment (6-mer frequency, TF over GST control) with ERF; 1.22 fold enrichment (6-mer frequency, TF over GST control) with ETV3L; 1.21 fold enrichment (6-mer frequency, TF over GST control) with ETS2; 1.1 fold enrichment (6-mer frequency, TF over GST control) with SPDEF; 1.12 fold enrichment (6-mer frequency, TF over GST control) with ETV7; 1.19 fold enrichment (6-mer frequency, TF over GST control) with ELF5. The binding signal with ETV3 is 1.29 fold enrichment (6-mer frequency, TF over GST control); in the experiment with ETV6, 1.26 fold enrichment (6-mer frequency, TF over GST control).

Consider TGTACA, for which the binding signal was 1.28 fold enrichment (6-mer frequency, TF over GST control) in the experiment with ERF; 1.23 fold enrichment (6-mer frequency, TF over GST control) with ETV3L; 1.24 fold enrichment (6-mer frequency, TF over GST control) in the experiment with ETS2; 1.67 fold enrichment (6-mer frequency, TF over GST control) with SPDEF; 1.36 fold enrichment (6-mer frequency, TF over GST control) with ETV7; 1.12 fold enrichment (6-mer frequency, TF over GST control) in the experiment with ELF5. The binding signal with ETV3 was 1.17 fold enrichment (6-mer frequency, TF over GST control); with ETV6 it was 1.29 fold enrichment (6-mer frequency, TF over GST control).

For the sequence TGTAGC, the binding signal with ERF is 1.32 fold enrichment (6-mer frequency, TF over GST control); with ETV3L, 1.13 fold enrichment (6-mer frequency, TF over GST control); in the experiment with ETS2, 1.12 fold enrichment (6-mer frequency, TF over GST control); in the experiment with SPDEF, 1.2 fold enrichment (6-mer frequency, TF over GST control); in the experiment with ETV7, 1.12 fold enrichment (6-mer frequency, TF over GST control); with ELF5, 1.14 fold enrichment (6-mer frequency, TF over GST control). Moreover, the binding signal was 1.22 fold enrichment (6-mer frequency, TF over GST control) in the experiment with ETV3 and 1.12 fold enrichment (6-mer frequency, TF over GST control) in the experiment with ETV6.

As to TCTGTA, the binding signal was 1.16 fold enrichment (6-mer frequency, TF over GST control) with ERF; 1.24 fold enrichment (6-mer frequency, TF over GST control) in the experiment with ETV3L; 1.27 fold enrichment (6-mer frequency, TF over GST control) with ETS2; 1.26 fold enrichment (6-mer frequency, TF over GST control) with SPDEF; 1.03 fold enrichment (6-mer frequency, TF over GST control) in the experiment with ETV7; 1.17 fold enrichment (6-mer frequency, TF over GST control) with ELF5. For the same sequence, the binding signal with ETV3 was 1.25 fold enrichment (6-mer frequency, TF over GST control); in the experiment with ETV6, 1.18 fold enrichment (6-mer frequency, TF over GST control).
